Results taken from PubChem BioAssay AID880 (National Center for Advancing Translational Sciences (NCATS), 2007).
Several values for one entry are separate records, joined by “and”; a condition that tells them apart may be missing. Equal entries are not always repeated. Out of some 230,000 compounds screened, about 1,000 (0.43%) were called active. The entries come from a sample that favours actives as a whole. Unmarked numbers belong to inactive results. Calls follow the shape of the dose curve; as a rule, active = well fitted inhibition curve with a large enough effect (not every such curve was filed as active); inactive = no such curve, though single readings can be large or run the other way.

molecular target: Guanine nucleotide-binding protein G(i) subunit alpha-1 (Homo sapiens) (UniProt P63096); assay: qHTS Assay for Inhibitors of RGS12 GoLoco Motif Activity (Red Fluorophore); details: Gai1:RGS12 GoLoco peptide FP, rhodamine, 10 min; series mostly up to 61.6 µM; activity, negative = inhibition: at the top concentration; also: nearly all actives have a fitted effect of over 30% in size
From the text: Assay Submitter: Siderovski, David P, University of North Carolina at Chapel Hill
Screening Center PI: Austin, C.P.
Screening Center: NIH Chemical Genomics Center [NCGC]
G-protein-coupled receptors (GPCRs) are major targets for drug discovery. The regulator of G-protein signaling (RGS)-protein family has important roles in GPCR signal transduction. RGS proteins contain a conserved RGS-box, which is often accompanied by other signaling regulatory elements. RGS proteins accelerate the deactivation of G proteins to reduce GPCR signaling; however, some also have an effector function and transmit signals. Combining GPCR agonists with RGS inhibitors should potentiate responses, and could markedly increase the agonist's regional specificity. The diversity of RGS proteins with highly localized and dynamically regulated distributions in brain makes them attractive targets for pharmacotherapy of central nervous system disorders. […] A complex of Gai1 and fluorescently labeled G-alpha-binding peptide (the "GoLoco motif") derived from RGS12 is incubated with library members. Inhibitors of the binding are detected by a decrease in the fluorescence polarization (FP) of the fluorophore. Protein was supplied by Prof. David Siderovski, University of North Carolina at Chapel Hill.
Assay Buffer: 10 mM Tris-HCl, 150 mM NaCl, 0.1 mM GDP (prepared fresh), and 0.05% NP40 at pH 7.5.
15 nM Rhodamine labeled peptide/25 nM protein in columns 1, 2, 5 - 48. Titration of unlabeled peptide control ([H][…][NH2], custom synthesized and HPLC-purified by Tufts University Core Facility) from 20 mM, then 1:2 dilution, 16-point in duplicate, pin-transferred to column 2, rows 1 to 32. Column 1 is neutral.
Rhodamine-labeled peptide (Rhodamine-[…]-NH2) was custom-synthesized and HPLC-purified by Invitrogen (Carlsbad, CA).
Four uL of reagents were dispensed to 1536-well Greiner black solid-bottom plates. Compounds and controls (23 nL) were transferred via Kalypsys PinTool. The plates were incubated for 10 min at room temperature, and then read on ViewLux (Perkin-Elmer) High-throughput CCD imager using BODIPY for the rhodamine-labeled decapeptide probe. During dispense, reagent bottles were kept submerged into 4 deg C water bath and all liquid lines were covered with aluminum foil to minimize probe and protein degradation. All screening operations were performed on a Kalypsys robotic system (Kalypsys, Inc., San Diego, CA) containing one RX-130 and two RX-90 anthropomorphic robotic arms.
% is scaled to controls: 0 for no effect and ±100 for the full control effect; potency is read from the fitted curve at half-maximal effect.

Sequence of Guanine nucleotide-binding protein G(i) subunit alpha-1 (Homo sapiens) (P63096 whole entry, looked up): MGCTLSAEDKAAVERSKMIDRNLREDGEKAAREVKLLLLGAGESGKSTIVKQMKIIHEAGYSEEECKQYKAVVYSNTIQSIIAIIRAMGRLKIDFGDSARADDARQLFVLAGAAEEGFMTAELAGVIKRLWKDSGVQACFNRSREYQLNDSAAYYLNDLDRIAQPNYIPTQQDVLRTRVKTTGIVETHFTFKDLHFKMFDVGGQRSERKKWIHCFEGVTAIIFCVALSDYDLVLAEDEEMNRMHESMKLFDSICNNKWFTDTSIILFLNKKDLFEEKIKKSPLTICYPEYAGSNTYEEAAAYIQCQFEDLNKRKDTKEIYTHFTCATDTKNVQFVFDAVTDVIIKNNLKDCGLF

Structure (SMILES) | activity, negative = inhibition | Potency
O=C1C=CC(=O)N1c1ccc(N2CCCCC2)cc1 |  | 5.01 µM (active)
CCOC(=O)Nc1ccccc1N1C(=O)c2ccccc2C1=O | 1.1% | 
Cc1nc(-c2ccccc2)sc1C(=O)/C=C/N(C)C | 8.99% | 
COCCNC(=O)/C(C#N)=C/c1nc(N(C)C)n(-c2ccc(F)cc2)c1Cl | -2.69% | 
O=C(NCc1ccccn1)c1c(O)c2c([nH]c1=O)CCCC2 | -0.895% | 
O=C1OC(c2ccc(Cl)cc2)=N/C1=C\c1cccnc1 | 12% | 
Cc1nn(-c2cc(Cl)ccc2N)c(=O)c2ccccc12 | -13.2% | 
CCOC(=O)C1=C(C(=O)OCC)C(C(=O)OCC)N(S(=O)(=O)C(F)(F)F)c2ccccc21 (stereo not drawn) | 7.48% | 
Cc1ccccc1C1=N/C(=C/c2cccnc2)C(=O)O1 | 3.85% | 
O=C(Nc1ccc(O)cc1)c1ccccc1O | 0.336% | 
O=c1[nH]c2c(c(=O)n1Cc1ccccc1)CCC2 | -1.69% | 
COc1cc(C(=O)NCc2ccc3c(c2)cc(C)n3C)cc(OC)c1OC | -5.23% | 
O=C(/C=C/NCc1ccc(F)cc1)c1ccccc1 | -3.93% | 
C[n+]1ccc(/C=C/c2c[nH]c3ccccc23)cc1 |  | 0.562 µM (active)
CCc1nnc(NC(=O)c2c(O)c3c([nH]c2=O)CCCC3)s1 | -2.64% | 
CC(C)=CCN1CCC2(CCc3ccccc32)CC1 | 7.2% | 
CC/C=C\C/C=C\C/C=C\C/C=C\C/C=C\C/C=C\CCC(=O)NC(C)C(=O)O (stereo not drawn) | 5.36% | 
CCOC(=O)c1c(N)sc(C(C)=O)c1C | 5.69% | 
C/C(=N\NC(=S)NC1CCCCC1)c1ccc(C)o1 | -0.165% | 
CC(N)(C(=O)O)c1ccc(-c2nn[nH]n2)cc1 (stereo not drawn) | 3.74% | 
CC(=O)c1ccc(OCCN2CCOCC2)cc1 | -13.5% | 
CC1(C)C=CC(=O)[C@]2(C)C1CC(=O)[C@]1(C)C2CC[C@@]2(C)C(c3ccoc3)OC(=O)C3OC321 (stereo partly drawn) | -47.9% | 
CCN1/C(=C\c2ccc3ccccc3[n+]2CC)Sc2cc(C)ccc21 | 70.9% | 
N#Cc1ccccc1CN1C(=O)S/C(=C/c2cccn2-c2cccc(C(=O)O)c2)C1=O | 66.7% | 
COc1ccc(S(=O)(=O)N2CN(CCc3ccc(OC)c(OC)c3)c3nc4ccccc4nc32)cc1 | 6.37% | 
Cc1ccc(-c2csc(NC(=O)Cn3[nH]c(=O)c4ccccc4c3=O)n2)cc1 | 23.6% | 
CCOC(=O)N1CCN(Cc2nc3ccc([N+](=O)[O-])cc3c(=O)n2-c2cccc(OC)c2)CC1 | -0.269% | 

Structure (SMILES) | activity, negative = inhibition | Potency
Cc1cc2nc3c(=O)n(Cc4ccccc4)c(=O)[nH]c3nc2cc1N |  | 12.6 µM (active)
CCN1/C(=C/c2ccc3ccc(C)cc3[n+]2CC)Sc2ccccc21 |  | 0.708 µM (active)
Cn1c(=O)n(Cc2ccco2)c(=N)c2c3c(sc21)CCCC3 | 4.71% | 
CCOc1ccc(C(O)Cn2c(=N)n(CCN3CCCCC3)c3ccccc32)cc1 (stereo not drawn) | 9.41% | 
COc1ccc(OCCC(=O)c2ccc(OC)cc2)cc1 | 3.76% | 
O=C(c1ccncc1)N1CCN(c2ccc3ccccc3n2)CC1 | -3.32% | 
Cc1ccc(NC2=C(Cl)C(=O)OC2OC(=O)c2ccccc2C)cc1 (stereo not drawn) |  | inactive
CCN1C(=O)c2cccc3c(N)ccc1c23 | 7.95% | 
Cc1ccc(CN2CCN(/N=C/c3cccnc3)CC2)c(C)c1 | 28.4% | 
Cc1ccccc1CN1C[C@@H]2C[C@@H](c3ccc4nsnc4c3)N3CCC[C@@]23C1=O | 6.4% | 
C[N+]1(CCNC(=O)/C=N/O)CCCCC1 |  | 12.6 µM (active)
O=c1ccn([C@@H]2O[C@H](COP(=O)(O)OP(=O)(O)OP(=O)(O)O)[C@@H](O)[C@H]2O)c(=O)[nH]1 | 1.87% | 
Nc1ccc2nc3c(=O)[nH]c(=S)[nH]c3nc2c1 |  | 14.1 µM (active)
O=P(O)(CN1CCCCCC1)C1Cc2ccccc2C1 | -3.29% | 
Nc1nc2c(ncn2[C@@H]2O[C@H](COP(=O)(O)OP(=O)(O)OP(=O)(O)O)[C@@H](O)C2O)c(=O)[nH]1 (stereo partly drawn) | 2.15% | 
COC(=O)c1sc(=S)n(-c2ccccc2)c1N | -8.96% | 
CC(Sc1nc2c([nH]c3ccccc32)c(=O)n1C)c1ccccc1 (stereo not drawn) | -2.16% | 
CC1=C/C(=N\OS(=O)(=O)c2ccccc2)C=CC1=O |  | 28.2 µM (active)
Nc1ccc2c3c(cccc13)C(=O)NC2=O |  | 3.16 µM (active) and 20 µM (active)
O=C(c1ccc(F)cc1)N1CCCC(c2nc(-c3cccs3)no2)C1 (stereo not drawn) | -1.92% | 
CCN1/C(=C/C(=S)Nc2ccccc2)Sc2ccccc21 | 31.8% | 
Cc1cccc(N2C(=O)SC(SC(=Nc3ccccc3)Nc3ccccc3)C2=O)c1 (stereo not drawn) | -0.129% | 
O=C(CCCNS(=O)(=O)c1cccc2nsnc12)NCCN1CCN(c2ccccc2F)CC1 | -6.83% | 
CC/C=C\C/C=C\C/C=C\C/C=C\C/C=C\C/C=C\CCC(=O)NCCc1ccc(O)c(O)c1 | 3.48% | 
O=C(C1=C[C@H](C2CC2)C[C@H](OCc2ccc(CO)cc2)O1)N1CCN(Cc2ccccc2)CC1 | 3.38% | 
Cc1nc2c(c(=O)n1Cc1ccco1)c1nc3ccccc3nc1n2Cc1ccccc1 | 25.4% | 
